Bioassay records from PubChem.
D3 antag = D3 dopamine receptor (human) antagonism. P35462. D3R cells, DiscoveRx beta-arrestin luminescence, antagonist mode; hits give low values. max response, negative = inhibition, %. 2.5% of 360,000 active; in the data active means max response below about -50%; inconclusive means no clear call, values can overlap the other calls
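Cells plated overnight at 1500 cells/well, then exposed to library compounds with dopamine controls for 90 minutes at 37 degrees C. DiscoveRx reagent added for 30–60 minutes at room temperature; luminescence read, quantitative HTS format.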
DRD3 agonist = activates the human D3 dopamine receptor; max activation, %; P35462; D3R DiscoveRx beta-arrestin cells, luminescence, 90 min; AID 652048; 0.58% of 410,000 active; in the data active means max activation above about 30%
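Agonist-mode cell screen: cells plated at 1500/well and incubated overnight at 37 °C, then exposed to library compounds for 90 min at 37 °C. Detection reagent was added for 30–60 min at room temperature, and luminescence was read.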
D1 antag = human D1 dopamine receptor antagonism; P21728; HEK293 TREx D1 cells, calcium flux, dopamine EC80; hits give low values; activity change, negative = inhibition, % at 10 µM; 3.2% of 360,000 active; AID 504652; in the data active means activity change below about -30%
Target sequence (P21728 whole entry, looked up): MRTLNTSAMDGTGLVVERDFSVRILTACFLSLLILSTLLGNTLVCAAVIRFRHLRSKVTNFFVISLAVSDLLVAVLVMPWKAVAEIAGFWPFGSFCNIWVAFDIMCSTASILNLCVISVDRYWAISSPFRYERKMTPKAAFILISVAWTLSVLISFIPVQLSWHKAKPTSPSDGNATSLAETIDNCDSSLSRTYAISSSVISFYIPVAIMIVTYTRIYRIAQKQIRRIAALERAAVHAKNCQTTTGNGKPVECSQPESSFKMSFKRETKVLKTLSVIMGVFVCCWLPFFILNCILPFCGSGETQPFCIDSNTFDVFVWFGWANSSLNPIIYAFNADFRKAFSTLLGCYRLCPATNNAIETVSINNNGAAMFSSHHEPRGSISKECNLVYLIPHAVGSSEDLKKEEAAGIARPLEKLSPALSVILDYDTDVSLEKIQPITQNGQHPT
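Using tetracycline-induced force-coupled D1 Hek293 cells and a calcium dye, signals were followed for 180 s after compound, then for 180 s after EC80 dopamine, to detect inhibitors.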
D1 ag = activates the human D1 dopamine receptor. P21728. HEK293 T-REx D1 cells, calcium flux, agonist mode. activation, % at 2 µM. 1% of 360,000 active. AID 504660; in the data active means activation above about 30%
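Tetracycline-induced HEK293 TREx D1 cells, force-coupled to calcium signalling, were dye-loaded with a no-wash calcium kit. Compound was pin-added after a 10 s baseline. Fluorescence was read kinetically at 1 cycle/s for 180 s, with calcium rises flagged as agonism.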
BCR signal inh = blocks chronic active B-cell receptor signaling | ABC-DLBCL IkBa-CBG/CBR reporter, luminescence ratio, 4 h | Potency, µM (series often up to 46.1 µM), hits mostly inhibitors | 0.05% of 340,000 active; active means well fitted inhibition curve with a large enough effect in the signal ratio, with a control signal flat, not every such curve was filed as active; inconclusive means small, poorly fitted or top-dose-only effect, or effect the other way, or a change in a side signal; the % refers to the signal ratio
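Compounds up to 46 uM were incubated four hours with TMD8 cells whose green CBG68 luciferase is fused to IkappaBalpha; red CBR luminescence normalised the signal, and concentration-effect curves were fitted to fusion, red and ratio data.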
D1 potentiator = enhances dopamine response at the human D1 receptor; P21728; HEK293 TREx D1 cells, calcium flux, dopamine EC20 potentiation; potentiation, % at 10 µM; 0.036% of 360,000 active; in the data active means potentiation above about 30%
Each line names hits and unclear results; the compound was inactive in the other large screens; ! = not active in a repeat. Only some compounds are listed: those with a hit (about 6% of all), similar ones and a draw of the others.

CCC(CO)Oc1cc(NCc2ccccc2)c2ncn(C(C)C)c2c1 (stereo not given)	DRD3 agonist 37, BCR signal inh inconclusive (no result: D1 antag, D1 ag, D1 potentiator)
COc1ccc(Br)c(C(=O)N(C)CC(=O)Nc2ccc(N3CCOCC3)cc2)c1	D1 antag -51
CN1CCN(CCOc2ccc(-c3ccccc3)cc2)CC1	none
COC(=O)c1ccc(CSc2nc3c(cnn3-c3ccc(F)cc3)c(=O)[nH]2)o1	DRD3 agonist 32
Cc1ccc(C)c(C(C)NC(=S)NCc2ccc(F)cc2)c1 (stereo not given)	D1 ag 93.3, BCR signal inh inconclusive
Fc1ccccc1N1CCN(Cc2cnc(Cl)s2)CC1	DRD3 agonist 50
Cc1c(NC(=O)C(C)Sc2ncnc3ccccc23)c(=O)n(-c2ccccc2)n1C (stereo not given)	BCR signal inh inconclusive
O=C(Cn1cc(SCc2ccc(Cl)cc2)c2ccccc21)N1CCCC1	none (no result: D3 antag, BCR signal inh)
CC(=O)OC[C@@H]1CN(Cc2ccccc2)C[C@H](n2cnc3c(N(C)C(C)C)ncnc32)O1	none (no result: D1 antag, D1 ag, BCR signal inh, D1 potentiator)
Cc1ccc(C(C)C)c(OCc2nn(CC(=O)c3ccc(OC(F)F)cc3)c3[n+]2CCCCC3)c1	D1 ag 91, BCR signal inh inconclusive
COc1cc2c(cc1OC)CN(CCC(C)c1ccc(Cl)cc1)CC2 (stereo not given)	D3 antag -91 (no result: D1 antag, D1 ag, BCR signal inh, D1 potentiator)
CCCCn1nnnc1C1(C)CCC(=O)N1C1CC1 (stereo not given)	D3 antag inconclusive (no result: D1 antag, D1 ag, BCR signal inh, D1 potentiator)
COc1ccc(NC(=O)c2c(NCc3cccs3)sc3c2CCCCC3)c(OC)c1	none (no result: D3 antag)
COc1ccc(OC(C)C(=O)NCc2nc(-c3cccc(C)c3)no2)cc1 (stereo not given)	none (no result: D3 antag, BCR signal inh)
CC(=O)c1cccc(NS(C)(=O)=O)c1	none
Cn1cc(S(=O)(=O)c2ccccc2)c(=O)c2cc(F)c(N3CCOCC3)cc21	D1 antag -85!
COc1ccc([N+](=O)[O-])cc1NC(=S)NC(NC(=O)C(c1ccccc1)c1ccccc1)C(Cl)(Cl)Cl (stereo not given)	D3 antag -80, BCR signal inh inconclusive
CCC(CC)C(=O)Nc1cc(Cl)ccc1C	none (no result: D3 antag, DRD3 agonist)
COc1ccc([N+](=O)[O-])cc1NC(=O)CCN1CCN(C)CC1	none
CC(C)Cn1c(N)c(C(=O)CSc2ccc3c(c2)OCCO3)c(=O)n(C)c1=O	D1 antag -33
COc1ccc(Nc2nc(N)nc(CSc3nc4ccccc4s3)n2)cc1	none (no result: D3 antag, BCR signal inh)
COc1ccc(-c2ccc(CNCCCSc3nnnn3C)o2)cc1Cl	D1 ag 37 (no result: D3 antag, BCR signal inh)
COc1ccc(OCCCC(=O)Nc2cccnc2)cc1	D3 antag -90
CCN(CCC(=O)Nc1cc([N+](=O)[O-])ccc1OC)Cc1ccccc1	D3 antag -81
CCc1nc2ccc(C(=O)Nc3ccc(OC)c(OC)c3)cn2c1N(C)Cc1ccc(N(C)C)cc1	none (no result: D1 antag, D1 ag, BCR signal inh, D1 potentiator)
COc1ccc(OC)c(-n2c(SCC(N)=O)nnc2-c2c[nH]c3ccccc23)c1	none (no result: D1 potentiator)
COc1ccc(Br)cc1CN(C)C(C)C(=O)Nc1cc([N+](=O)[O-])ccc1OC (stereo not given)	none
CCOCCCNC(=O)c1cc2c(=O)[nH]c3ccccc3c2n1C	none (no result: D3 antag, BCR signal inh)
CCCC[C@@H]1CNCCN1CCc1cccc2ccccc12	D3 antag -53, BCR signal inh inconclusive
CCc1ccc(NC(=O)CSC2=Nc3ccccc3C3=NC(CCC(=O)NCc4ccccc4OC)C(=O)N23)cc1 (stereo not given)	none (no result: D3 antag)
CN(CCNC(=O)c1ccc(/C=N/O)nc1)Cc1ccccc1	D3 antag -75.6
COc1ccc(NC(=O)C2CCN(Cc3cnn(-c4ccccc4)c3-n3cccc3)CC2)cc1OC	D3 antag -73, D1 antag -34, D1 ag 35 (no result: BCR signal inh)
Nn1c(SCC(=O)Nc2ccc3c(c2)OCCO3)nnc1-c1ccccn1	D1 antag -36 (no result: BCR signal inh)
FC(F)(F)c1cnc(Sc2nnc(-c3cccs3)n2CC2CCCO2)c(Cl)c1 (stereo not given)	DRD3 agonist 31
Cc1ccc(S(=O)(=O)c2cn(Cc3ccccc3)c3cc(N4CCOCC4)c(F)cc3c2=O)cc1	none (no result: D3 antag, BCR signal inh)
Cc1ccc(C)c(N2CCN(C(=O)CCc3nc(-c4ccccc4C(F)(F)F)no3)CC2)c1	DRD3 agonist 39 (no result: D1 antag, D1 ag, D1 potentiator)
COc1ccc(C2C(C(=O)NCc3ccco3)c3ccccc3C(=O)N2C)cc1 (stereo not given)	none
[O-][n+]1c2c(c3c4non(O)c4ccc31)CCCC2	D1 antag -31, BCR signal inh inconclusive
COc1ccc(-c2nnc(NC(=O)c3ccc(S(=O)(=O)N4COCC4(C)C)cc3)o2)cc1	D3 antag -65
C[C@@H]1CC=C[C@H]2[C@H]1C(=O)N(Cc1ccccc1)[C@H]2c1ccc(-c2ccoc2)cc1F	D3 antag -62, BCR signal inh inconclusive
CC1CCN(CCCNS(=O)(=O)c2ccc3c(c2)CCN3C(=O)C2CC2)CC1	none
CCS(=O)(=O)c1oc(-c2ccc(F)cc2)nc1S(=O)(=O)c1ccccc1	none (no result: D3 antag, BCR signal inh)
COc1ccc(N2CCN(C(=O)CN3C(=O)NC(c4ccc(OC)cc4)(c4ccc(OC)cc4)C3=O)CC2)cc1	none
CC1(C)OC(=O)C(=CNc2ccccn2)C(=O)O1	none
CCc1nc2c(cnn2-c2ccc(Cl)cc2)c(=O)n1-c1ccc(OC)c(Cl)c1	none (no result: D3 antag, BCR signal inh)
O=C(NCc1cccc(C(F)(F)F)c1)c1c[nH]c(=O)s1	none (no result: D1 antag, D1 ag, BCR signal inh, D1 potentiator)
O=C(Nc1ccccc1Cc1ccccc1)c1ccccc1NS(=O)(=O)c1ccc(Cl)s1	D1 antag -60
Cc1cccc(NC(=O)CCNS(=O)(=O)c2cccc3nonc23)c1	D1 antag -50!
COc1ccc(-c2noc(CCC(=O)N3CCN(c4ccccc4C(F)(F)F)CC3)n2)cc1	DRD3 agonist 31 (no result: D1 antag, D1 ag, D1 potentiator)
CN(C(=O)CSc1nncn2c1cc1occc12)c1ccccc1	none (no result: D3 antag, BCR signal inh)
Cc1ccc2c(c1)[C@@H]1CN(C)CC[C@@H]1N2S(=O)(=O)c1ccc(F)cc1	D3 antag -63
COc1ccc2c(c1)[nH]c1c(=O)n(CCN3CCOCC3)cnc12	none
Cc1ccc(OCCCC(=O)Nc2ccc(Br)cc2)cc1	D1 antag -67
Cc1cc(C(=O)N/N=C/c2ccc(-c3cccc(Cl)c3)o2)n[nH]1	D3 antag -61.3, D1 ag 66.2
Cc1ccc(C(=O)Nc2ccccc2C(=O)O)cc1S(=O)(=O)NCc1ccccc1	none
O=C(Nc1ccccc1OC(F)F)c1ccc(N2CCCC2=O)cc1	none (no result: D1 antag, D1 ag, BCR signal inh, D1 potentiator)
CCOc1cc(Br)c(Br)c(C=Nc2ccc(NC(C)=O)cc2)c1O	D3 antag -100
COC(=O)C1Cc2c([nH]c3ccccc23)C2(CCN(Cc3ccccc3)CC2)N1 (stereo not given)	D3 antag -93, D1 antag -39, D1 ag 58
Cc1cccnc1NCc1ccc(O)c2ncccc12	D3 antag -51
